Test results from PubChem BioAssay.
A number with no mark means an inactive call. Calls of active or inactive are those of the source.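 Rule for the calls: active = mean inhibition above 46.5%, the solvent-only control mean plus 3 SD; inactive = the rest.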

Each molecule was assayed against Nuclear receptor coactivator 2 (Homo sapiens) (UniProt Q15596) (assay: SRC2 coactivator transcriptional activity inhibitors, confirmation, cell-based, luminescence, HEK293, triplicate (AID 652008;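 note: 0% = DMSO-treated cells and 100% = Gossypol at 36 µM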)). Details: HEK293 GAL4-SRC2 luciferase reporter, at 8.9 µM, active compounds read high.
Nuclear receptor coactivator 2 (Homo sapiens), sequence (Q15596 whole entry, looked up, the tested form may be a part): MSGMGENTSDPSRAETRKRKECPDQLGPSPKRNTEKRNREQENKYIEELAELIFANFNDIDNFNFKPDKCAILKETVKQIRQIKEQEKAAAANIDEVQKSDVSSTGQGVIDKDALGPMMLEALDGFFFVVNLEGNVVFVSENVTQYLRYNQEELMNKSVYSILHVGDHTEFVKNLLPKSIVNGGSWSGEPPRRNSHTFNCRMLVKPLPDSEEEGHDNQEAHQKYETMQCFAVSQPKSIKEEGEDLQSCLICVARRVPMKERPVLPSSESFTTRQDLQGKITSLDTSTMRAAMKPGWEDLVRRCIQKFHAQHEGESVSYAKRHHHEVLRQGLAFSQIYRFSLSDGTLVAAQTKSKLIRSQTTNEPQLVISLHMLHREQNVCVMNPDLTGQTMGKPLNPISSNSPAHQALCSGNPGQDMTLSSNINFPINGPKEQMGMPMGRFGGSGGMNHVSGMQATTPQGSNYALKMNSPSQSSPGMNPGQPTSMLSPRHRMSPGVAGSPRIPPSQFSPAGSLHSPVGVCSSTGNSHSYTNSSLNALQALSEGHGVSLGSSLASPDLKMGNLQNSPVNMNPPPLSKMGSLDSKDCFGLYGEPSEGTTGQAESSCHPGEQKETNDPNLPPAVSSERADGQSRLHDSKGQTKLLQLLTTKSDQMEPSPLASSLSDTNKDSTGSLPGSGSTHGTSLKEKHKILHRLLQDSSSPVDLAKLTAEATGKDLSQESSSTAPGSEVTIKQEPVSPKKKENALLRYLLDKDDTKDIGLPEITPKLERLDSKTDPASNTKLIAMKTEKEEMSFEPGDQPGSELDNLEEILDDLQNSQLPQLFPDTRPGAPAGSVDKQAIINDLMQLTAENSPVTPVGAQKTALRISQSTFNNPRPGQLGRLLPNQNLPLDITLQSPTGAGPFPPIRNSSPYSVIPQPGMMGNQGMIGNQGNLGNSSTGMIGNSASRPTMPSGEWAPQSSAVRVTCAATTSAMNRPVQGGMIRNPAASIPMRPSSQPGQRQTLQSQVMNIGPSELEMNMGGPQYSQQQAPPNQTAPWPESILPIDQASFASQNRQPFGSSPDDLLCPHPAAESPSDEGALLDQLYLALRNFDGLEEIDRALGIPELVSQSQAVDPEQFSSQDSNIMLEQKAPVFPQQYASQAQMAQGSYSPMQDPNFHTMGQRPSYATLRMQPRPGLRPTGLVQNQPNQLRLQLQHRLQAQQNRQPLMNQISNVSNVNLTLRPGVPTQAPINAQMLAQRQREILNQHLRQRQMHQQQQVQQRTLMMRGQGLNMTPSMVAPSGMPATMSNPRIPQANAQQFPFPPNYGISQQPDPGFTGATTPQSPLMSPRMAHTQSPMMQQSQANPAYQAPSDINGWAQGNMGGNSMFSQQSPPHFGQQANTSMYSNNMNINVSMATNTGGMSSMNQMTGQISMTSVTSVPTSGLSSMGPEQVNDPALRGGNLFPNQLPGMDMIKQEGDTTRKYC

Compound | inhibition
CCN(CC)S(=O)(=O)c1ccc(NC(=O)Nc2cccc(C(F)(F)F)c2)cc1 | 14%
Cc1ccc(C(=O)Nc2nc3ccccc3[nH]2)cc1 | 49.1% (active)
Cc1nc(SCc2ccc(C(=O)O)cc2)nc2c1CCCC2 | 23.6%
COc1ccccc1/C=C/C(=O)c1cc(Br)ccc1OC(=O)c1ccco1 | -2.06%
COc1ccc(S(=O)(=O)Nc2cc(Sc3ncn[nH]3)c(O)c3ccccc23)cc1 | 10.1%
CC(=O)C1=CCC(c2ccccc2Cl)N(S(=O)(=O)c2ccc(C)cc2)C1 (centres undefined) | 15.3%
O=C(NCC1COc2ccccc2O1)c1cccc(S(=O)(=O)N2CCN(c3ccccc3)CC2)c1 (centres undefined) | 5.11%
CC1CCC(C(C)C)C(OCC(O)CN2CCCC(C)C2)C1 (centres undefined) | -16.1%
CCOc1ccc(-c2cc(CCCC(=O)NCc3ccco3)no2)cc1 | 37.5%
Nc1nonc1C(=O)NCCNCc1cc(Br)ccc1OCc1ccc(F)cc1 | 1.86%
O=C(c1ccccc1)C(CN1CCCCC1)c1ccccc1 (centres undefined) | 63.6% (active)
CS(=O)(=O)c1ccc(Cl)c(NC(=O)c2cccc(-n3cnnn3)c2)c1 | -13.4%
CC(C)N(Cc1ccccc1)C(=S)NCc1ccccc1 | -6.45%
COc1cccc(N2C(=O)CC(NNC(=O)c3cccs3)C2=O)c1 (centres undefined) | -23.7%
O=c1ccn(Cc2ccc(F)cc2)c2ccnc(C(F)(F)F)c12 | 16.6%
Cc1ccc(/C=C2\SC(=S)N(CCCC(=O)Nc3ccccc3C(=O)O)C2=O)cc1 | 59.4% (active)
CCCn1c(CC)nc([N+](=O)[O-])c1Sc1ccc(F)cc1 | 13.2%
Oc1cccc2c(NC(=S)Nc3ccc(SC(F)F)cc3)cccc12 | 53.1% (active)
CC(C)C[C@@H]1COc2cc(Br)ccc2S(=O)(=O)N1Cc1cn(CCC2OCCCO2)nn1 | 3.37%
CCCSc1ccc2nc(-c3ccccc3)cn2c1 | 58% (active)
CC(=O)N(CCc1ccccc1)c1ccc2c(c1)C1CC2CCN1C(=O)OCc1ccccc1 (centres undefined) | 18.6%
O=C(Nc1nccs1)c1cc2c(s1)CCCCC2 | 38.7%
Cn1cc(CN2CCN(CCO)CC2)c(-c2ccc(Oc3ccccc3)cc2)n1 | 7.36%
CN(C)S(=O)(=O)c1cccc(NC(=O)CSc2ncnc3ccccc23)c1 | 29.7%
